# Measurements published in PubChem BioAssay (Tox21).
# Inconclusive results are not listed. Entries that show only a call come without a potency. The source made the active and inactive calls. Calls follow the shape of the dose curve; as a rule, active = well fitted cell-killing curve with a large enough effect in the repeat runs; inconclusive = weak or mixed curves, or effect the other way; inactive = flat fitted curve, though single readings scatter.
# Assay: qHTS assay to identify small molecule agonists of the sonic hedgehog signaling (Shh) pathway - cell viability counter screen (AID 1259366); also: nearly all actives have a fitted effect of over 50% in size
# Conditions: NIH/3T3 Gli1-Luc viability, CellTiter-Fluor, 24 h; series mostly up to 92.4 µM
# Description: National Center for Advancing Translational Sciences [NCATS]
# NIH Chemical Genomics Center [NCGC]
# U.S. Environmental Protection Agency [EPA]
# National Institutes of Environmental Health Sciences [NIEHS]
# National Toxicology Program [NTP]
# U.S. Food and Drug Administration [FDA]
# The sonic hedgehog (Shh) pathway is essential for normal embryonic development. Dysregulation of the Shh pathway can cause severe developmental defects in organs. Therefore chemicals that interfere with the pathway are potential developmental toxicants. A cell line designated 3T3Gli1-Luc (DMB/OARSA/CFSAN/FDA, Laurel, MD), a NIH/3T3 derived clone containing stably integrated Gli1-Luc reporter is used to detect chemical interference of the Shh pathway, by changes in the expression of the firefly Luc gene under the control of the Gli1 transcriptional response element. This cell line was used to screen Tox21 libraries for identifying and prioritizing the potential developmental toxicants that interfere Shh pathway. The cytotoxicity of the compounds was tested in parallel by measuring the cell viability using CellTiter-Fluor assay system (Promega, Madison, WI) in the same wells.
# Tox21 Assay Protocol Summary:
# 3T3 Gli1-Luc cells were dispensed at 2,000 per well in 5uL of culture medium into white solid bottom 1536-well plates (Greiner Bio-One, Monroe, NC) using a Multidrop Combi (Thermo Scientific, Waltham, MA) dispenser. The assay plates were incubated at 37 C and 5% CO2 for 4hr, and then 23nL of compounds dissolved in DMSO and positive control were transferred using a Pintool station (Wako, San Diego, CA). The assay plates were incubated at 37C and 5% CO2 for 24hr. For viability read, after 23hr of compound treatment, 1uL of CellTiter-Fluor reagent (Promega Corporation, Madison, WI) was added to each well of the assay plates using Flying Reagent Dispenser (FRD, Aurora Discovery, San Diego, CA) and incubated the assay plates at 37C for 1hr. The fluorescence signal was quantified using a ViewLux plate reader (Perkin Elmer, Shelton, CT).
SMILES,Potency,"viability change, negative = cytotoxic"
Cc1ncc([N+](=O)[O-])n1CC(O)CCl (stereo not given),inactive,
C1=CCC(c2ccccc2)CC1 (stereo not given),inactive,
Nc1cc(C(=O)O)ccc1Cl,inactive,
CCCCCCCCCCCCC,inactive,
O=C(CN1CCN(Cc2ccc3c(c2)OCO3)CC1)N1c2ccccc2Sc2ccccc21,inactive,
C=CCOC(=O)c1ccc(C(=O)OCC=C)c(C(=O)OCC=C)c1,inactive,
CC(C)C(=O)c1ccccc1,inactive,
C=CCOc1c(Br)cc(Br)cc1Br,inactive,
CCCCCC1Nc2cc(C(F)(F)F)c(S(N)(=O)=O)cc2S(=O)(=O)N1 (stereo not given),inactive,
Cc1ccc(S(=O)(=O)NC(=O)NC2CCCCCCC2)cc1,inactive,
CCN1CN(CC)CN(CC)C1,inactive,
CC(C)COC(=O)/C=C/c1ccccc1,inactive,
CC(C)=CC(C)(C)C,inactive,
CN(C)CCCNCCC#N,inactive,
O=C(O)/C=C/c1ccccc1,inactive,
COc1cccc2sc(N)nc12,inactive,
CCOC(=O)CC#N,inactive,
BrC/C=C/CBr,,0.645% [at 19 µM] (inactive)
NS(=O)(=O)c1cc2c(cc1Cl)NC(CC1CCCC1)NS2(=O)=O (stereo not given),inactive,
C=CCOc1cc(Cl)ccc1C(=O)NCCN(CC)CC,inactive,

SMILES,Potency,"viability change, negative = cytotoxic"
CC(C)(CO)[C@@H](O)C(=O)NCCCO,inactive,
CCC(O)C(C)(C)C (stereo not given),inactive,
OCCCCCCCl,inactive,
Cc1nc([N+](=O)[O-])cn1-c1ccc([N+](=O)[O-])cc1,inactive,
CC(C)SCc1ccco1,inactive,
OC(CCN1CCCCC1)(c1ccccc1)c1ccccc1,inactive,
Cc1ccc2c(c1)c1c3n2CCNC3CCC1 (stereo not given),inactive,
CCc1nccnc1C,inactive,
O=C(O)CCNC(=O)c1ccccc1,inactive,
CN=C(NC#N)NCCSCc1csc(N=C(N)N)n1,inactive,
O=S(=O)(O)SSS(=O)(=O)O,inactive,
CCCCCCCCCCCCCCCCI,,5% [at 19 µM] (inactive)
COC(/C=C(\C)CCC=C(C)C)OC,inactive,
COCCOCCOCCOC,inactive,
O=S(=O)(O)c1cc(O)ccc1O,inactive,
C[CH2][Ge]([Cl])([CH2]C)[CH2]C,inactive,
O=c1cc(O)c(Cl)c[nH]1,inactive,
CC(=O)c1ccc2c(c1)CCCC2,inactive,
CCS(=O)(=O)CCn1c([N+](=O)[O-])cnc1C,inactive,
O=C(O)c1ccc(OCCN2CCCCC2)cc1,inactive,
